Laboratory results published in PubChem BioAssay (NCI).
The panel holds about 83,000 compounds, 20% with a hit somewhere; the sample as a whole holds those more often.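 A percent growth of 40 corresponds to 60% growth inhibition; 0 means no net growth; -100 means all cells died. Active threshold: below 10.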 Values without a mark were called inactive. Active and inactive are the calls of the source.

Each compound was assayed on SK-OV-3 ovarian (assay: NCI-60 one-dose screen, 48 h (100 = growth as untreated, 0 = no growth, -100 = all killed)). Conditions: 10 µM unless noted.
Method: Growth inhibition of the SK-OV-3 human tumor cell line is measured as a screen for anti-cancer activity. Cells are grown in 96 well plates and exposed to the test compound for 48 hours. Compounds are tested at a single concentration, which is 10^-5 M for most compounds. The reported endpoint is percent growth (GI% or GIPRCNT), where numbers from 0 - 100% represent growth inhibition, and numbers from -100% - 0 represent cell death. For example, a value of 40 represents 60% growth inhibition. A value of 0 means no net growth occurred over the course of the experiment. A value of -40 indicates 40% of cells at the beginning of the experiment died by the end of the experiment. A value of -100 means all cells are dead at the end of the experiment.
NCI-60 Human Tumor Cell Lines Screen was performed using the standard one-dose NCI protocol, which is described in more detail at https://dtp.cancer.gov/discovery_development/nci-60/default.htm.
Compounds with GIPRCNT values below 10 were considered active. Activity score was based on GIPRCNT using the following formula: […]
Score is 0 for GIPRCNT values of 100 or above, 50 for GIPRCNT values of 0, and 100 for GIPRCNT values of -100.

SMILES	growth
O=C(/C=C/Nc1ccc(S(=O)(=O)Nc2ncccn2)cc1)c1ccc(N=Cc2c(O)[nH]c3ccccc23)cc1	109%
Clc1ccc2[nH]cc(-c3nn4cc(-c5cccnc5)nc4s3)c2c1	91%
CCOC(=O)c1ccccc1NC1=C(Cl)C(=O)c2nc(C)ccc2C1=O	108%
C#C[C@]1(O)CC[C@H]2[C@@H]3CC=C4c5sc(Nc6cc(Cl)ccc6OC)nc5CC[C@]4(C)[C@H]3CC[C@@]21C	-6.24% (active)
NCCNC(=O)c1cccc(COc2ccccc2NC(=O)c2cc(Br)c(Br)[nH]2)c1	136%
C#CCN(C)CCCOc1ccc(NCc2ccc(C(=O)NO)cc2)cc1Cl	-4.09% (active)
CN(C)c1cccc2c(S(=O)(=O)Nc3cccc(-c4csc(NC(=O)CCCCCN5CCN(CCO)CC5)n4)c3)cccc12	107%
COC(=O)c1cccc(NC2=C(Cl)C(=O)c3nc(C)ccc3C2=O)c1	87.6%
CCc1cc2c(cc1Cl)nc1c(=O)[nH]c(=O)nc-1n2CCOCC(C)(C)C	110%
O=c1c2cc(-c3ccc(F)cc3F)ccc2n(Nc2ccccc2)c(=O)n1-c1cccc(C(F)(F)F)c1	8.64% (active)
CC1=C(C)C(=O)C(Nc2ccc3c(c2)OCCO3)=C(Br)C1=O	93.9%
Cc1ccc(C(=O)Nc2ccc(CNCCN3CCNCC3)c(C(F)(F)F)c2)cc1C#Cc1cnc2cccnn12	114%
CCN(CC)CCOc1ccc(C(=C(C)c2ccc(OC)cc2)c2ccc(OCCN(CC)CC)cc2)cc1	96.4%
COc1cc(C(=O)c2cc(C(C)=O)c3c(C)cccn23)cc(OC)c1OC	109%
C/C(=C(/C)C1CC1CCNC1CCC(NC(=O)OC(C)(C)C)CC1)c1ccccc1 (stereo not given)	88.8%
CC(C)(C)Nc1nc2c(OCCc3ccccc3)cccn2c1-c1cccc(Oc2ccccc2)c1	-1.76% (active)
C=C(C=O)[C@@H]1CC[C@]2(C(=O)O)CC[C@]3(C)C(CC[C@@H]4[C@@](C)(CCC#N)[C@H](C(=C)C=O)CC[C@]43C)[C@@H]12 (stereo not given in full)	126%
CCN(CC)c1ccc(/C=N/NC(=O)c2ccc(NS(C)(=O)=O)cc2)cc1	35.4%
Cc1cccc(N2CCN(C3=C(Cl)C(=O)c4ncccc4C3=O)CC2)c1	92.9%
CCOC(=O)C(=O)Nc1ccc2c(ccn2C(=O)c2cccc(F)c2)c1	103%

SMILES	growth
Cc1ccc(-c2csc(N/N=C/c3cccs3)n2)cc1	101%
CCc1nnc(NC(=O)c2cc(-c3ccc(Cl)cc3Cl)oc2C)s1	106%
Clc1ccc2[nH]cc(-c3cncn3CCc3ccc4c(c3)OCO4)c2c1	81%
Cc1ccc(Nc2nc(SC(C)C)nc(-c3ccccc3)c2C#N)cc1	96.2%
NS(=O)(=O)c1ccc(Nc2nc(N/N=C/c3ccc4c(c3)OCO4)nc(Nc3ccccc3)n2)cc1	65.7%
Cc1ccc(S(=O)(=O)c2nc(-c3ccc(F)cc3)oc2S(C)(=O)=O)cc1	100%
COc1ccc(NC2=C(Br)C(=O)C(C)=C(C)C2=O)cc1OC	83.8%
CNC(=O)c1cc(-c2ccc(NC(=S)Nc3cccc(C(F)(F)F)c3)cc2)nc2cccnc12	105%
Cn1ncc2c(C(=O)c3ccc(F)cc3)nc(C(C)(C)C)nc21	112%
CC1CCN(CC(=O)Nn2c(COc3ccccc3)nc3ccccc3c2=O)CC1	77%
Cc1ccc2c(n1)C(=O)C(Cl)=C(Nc1cc(C(F)(F)F)cc(C(F)(F)F)c1)C2=O	110%
CC[C@H](CC[C@@H](C)[C@H]1CC[C@H]2[C@@H]3CC(=O)C4=CC(=O)/C(=C/c5ccc([N+](=O)[O-])cc5)C[C@]4(C)[C@H]3CC[C@]12C)C(C)C	124%
COc1ccc2c(c1)c(-c1nnc(N)nc1-c1c[nH]c3ccc(F)cc13)cn2C	80.7%
CC(=O)c1c([Si](C)(C)C)c2cc(C#N)ccn2c1C(=O)c1ccc(Br)cc1	98.3%
O=C(Nc1ccc(Cl)c(C(F)(F)F)c1)Nc1ccc2c(ccn2C(=O)c2cccc(F)c2)c1	99.1%
CCCCCCOC(=O)c1cc(-c2ccc(F)cc2)nc2ccccc12	87.4%
C#CCN(C)CCCOc1ccc(NC(=O)CCCCCCCCC(=O)NO)cc1Cl	84.8%
COc1ccc(-c2c(C(N)=O)c(N)n(Cc3nc4ccccc4[nH]3)c(=O)c2C#N)c(OC)c1	90.9%
N#CC1=C2NCCCNc3oc(nc3C#N)Cc3ccccc3CC(=N1)O2	102%
CN1CCN(c2ccc(Nc3nc(NCCNS(=O)(=O)c4ccc5ccccc5c4)c4sccc4n3)cc2)CC1	128%
